The list is not random: actives were taken first. Their share in the collection is about 1.5%.
BLM inh = blocks DNA unwinding by human BLM helicase; P54132; recombinant BLM DNA unwinding, fluorescence dequenching; Potency, µM (series often up to 56.1 µM), for the others: at the highest dose activity change, negative = inhibition, actives largely listed as inhibitors; actives 0.2% (n = 350,000); AID 2528;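 also: potency is read from the fitted curve at half-maximal effect; plate controls were vehicle for no effect and no enzyme for full effect; nearly all actives have a fitted effect of over 35% in size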
FEN1 inhibitor = human FEN1 inhibition; P39748; Recombinant FEN1 flap cleavage, fluorescence, 15 min; Potency, µM (highest dose often 114 µM), without a hit: at the highest dose activity change, negative = inhibition, most hits filed as inhibitors; actives 0.35% (n = 390,000); also: potency is read from the fitted curve at half-maximal effect; nearly all actives have a fitted effect of over 65% in size
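Steps: FEN1 (10 nM) dispensed; compound added by pin tool; 15 min at room temperature; substrate added to 50 nM final; reads at 0 min and 15 min; data normalized and fitted (four-parameter Hill).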
PI5P4K alpha inh = PI5P4K alpha (human) kinase inhibition. P48426. PI5P4Kalpha enzyme, ADP-Glo luminescence, 60 min; active compounds read low. max response, %. actives 1.2% (n = 330,000); active = max response of -50% or lower; inconclusive = between -30% and -50%; inactive = -30% or higher; also: value at the top dose of about 77 µM
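Quantitative HTS of the MLSMR library against PI5P4Kalpha with substrate. ATP added last at 5 microM final; room temperature, 60 minutes. Remaining ATP depleted, ADP converted and read as luminescence.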
RECQ1 inh-1 = blocks DNA unwinding by human RECQ1. actives 0.54% (n = 240,000). P46063. Potency, µM (doses to about 57.3 µM), inactives show at the highest dose activity, negative = inhibition, actives largely listed as inhibitors. RECQ1 DNA unwinding, red fluorescence kinetic read;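 also: potency is read from the fitted curve at half-maximal effect; plate controls were vehicle for no effect and no enzyme for full effect; nearly all actives have a fitted effect of over 30% in size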
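RECQ1T1 50 nM; forked duplex (20 bp + 30-nt ss tails) 200 nM, ATP 2 mM final; pH 8.0, 2 mM MgCl2, 2.5 ug/ml poly(dI-dC); 15 min compound preincubation; discontinuous kinetic read over 2 h at RT.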
GCN5L2 inh = inhibitors of human GCN5L2 histone acetyltransferase; Q92830; GCN5L2 HAT assay, ThioGlo1 CoA-SH fluorescence; Potency, µM (doses to about 58.9 µM), for inactives: at the top dose activity change, negative = inhibition, actives largely listed as inhibitors; actives 0.21% (n = 390,000); also: potency is read from the fitted curve at half-maximal effect
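Titration-based screen in which CoA formation is detected via maleimide probe ThioGlo1 (50uM) turning fluorescent on thiol reaction; substrates H3(1-25) 75uM and acetyl-CoA 70uM, GCN5L2 20nM, 20 min incubation at room temperature.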
APEX1 inh = APE1 (human) endonuclease inhibition; recombinant APE1, TAMRA/BHQ-2 abasic DNA cleavage fluorescence; actives 0.35% (n = 350,000); Potency, µM (doses to about 65.8 µM), for inactives: top-dose activity change, negative = inhibition, actives largely listed as inhibitors; P27695;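 also: potency is read from the fitted curve at half-maximal effect; plate controls were vehicle for no effect and reference inhibitor for full effect; nearly all actives have a fitted effect of over 55% in size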
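0.75 nM APE1 + cpd, 15 min RT; start w/ 50 nM TAMRA/BHQ-2 THF-abasic dsDNA; kinetic fluor 525/598 nm ×3 reads @60 s; Δ(read3−read1); normalized to DMSO and NSC13755 control wells.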
RECQ1 inh conf = confirmation of human RECQ1 helicase inhibitors | actives 28% (n = 610) | AID 2708 | shares compounds with RECQ1 inh-1 | Potency, µM (doses to about 229 µM), for the others: at the top dose activity change, negative = inhibition, most hits filed as inhibitors | RECQ1 helicase DNA unwinding, fluorescence; also: potency is read from the fitted curve at half-maximal effect; nearly all actives have a fitted effect of over 45% in size
RECQ1 ADP FP = ADP displacement flagged in RECQ1 inhibitor counter-screen. shares compounds with RECQ1 inh-1. ADP fluorescence polarization displacement counterscreen. Potency, µM (top dose mostly 228 µM), for inactives: top-dose activity change, negative = inhibition, usual class: inhibitors. actives 27% (n = 530); also: potency is read from the fitted curve at half-maximal effect; nearly all actives have a fitted effect of over 45% in size
RECQ1 inh-2 = blocks human RECQ1 DNA unwinding | Potency, µM (titrated, usually from 119 µM), for the others: top-dose activity, negative = inhibition, actives largely listed as inhibitors | AID 504841 | recombinant RECQ1 DNA unwinding, red fluorescence | actives 15% (n = 1,100) | shares compounds with RECQ1 inh-1; also: potency is read from the fitted curve at half-maximal effect; nearly all actives have a fitted effect of over 50% in size
Starred values were filed as active, the others as inactive; [ ] = remark or other dose. Unless noted, calls follow the shape of the dose curve; as a rule, active = well fitted curve in the direction sought with a large enough effect; inconclusive = small, poorly fitted or top-dose-only effect, or another doubt; inactive = no such curve, though single readings can be large; an effect the other way counts as inactive or inconclusive. Unless noted, % is scaled to controls: 0 for no effect and ±100 for the full control effect.

What do the screens show for `Cc1ccc(C=C2C(=O)c3ccccc3C2=O)s1`?
BLM inh: 1%; FEN1 inhibitor: -11%; PI5P4K alpha inh: -15; RECQ1 inh-1: 14µM*; GCN5L2 inh: -3%; APEX1 inh: -11%; RECQ1 inh conf: inconclusive; RECQ1 ADP FP: 55%[91.9 µM]

What do the screens show for `O=S1(=O)CCOCCCN1Cc1ccc(F)cc1`?
FEN1 inhibitor: -13%

What do the screens show for `CCOc1cc(CNc2ccc(N3CCCC3)cc2)cc(Cl)c1OC`?
BLM inh: -12%; FEN1 inhibitor: -14%; PI5P4K alpha inh: -12; RECQ1 inh-1: -1%; GCN5L2 inh: -8%; APEX1 inh: -1%

How did O=C(O)CCc1ccc(-c2ccc(Br)cc2)n1CC(=O)O do in these assays?
BLM inh: -15%; FEN1 inhibitor: 0%; RECQ1 inh-1: 32µM*; GCN5L2 inh: -11%; APEX1 inh: -9%; RECQ1 inh-2: inconclusive

How did O=C(Cn1cnc2cc([N+](=O)[O-])ccc2c1=O)NC(c1ccccc1)c1ccccc1 do in these assays?
BLM inh: -7%; FEN1 inhibitor: -2%; PI5P4K alpha inh: -5; RECQ1 inh-1: inconclusive; GCN5L2 inh: -5%; APEX1 inh: 12%; RECQ1 inh-2: -5%

How did CN(C)c1ccc(/C=C/C=C2/SC(=S)N(c3ccccc3)C2=O)cc1 do in these assays?
BLM inh: -9%; FEN1 inhibitor: -9%; PI5P4K alpha inh: inconclusive; RECQ1 inh-1: 1.4µM*; GCN5L2 inh: 0%; APEX1 inh: -12%; RECQ1 inh conf: 3.5µM*; RECQ1 ADP FP: inconclusive

Results for O=C(O)CC(SCC(=O)NC1CCCc2ccccc21)C(=O)O (stereo not drawn) ?
BLM inh: 1%; FEN1 inhibitor: 5%; PI5P4K alpha inh: 0; RECQ1 inh-1: 7%; GCN5L2 inh: 0%; APEX1 inh: -2%; RECQ1 inh conf: 1%; RECQ1 ADP FP: 6%

How did Oc1ccc(/C=N/Nc2ccnc3cc(Cl)ccc23)c(O)c1 do in these assays?
BLM inh: -24%; FEN1 inhibitor: -23%; PI5P4K alpha inh: -17; RECQ1 inh-1: -6%; GCN5L2 inh: -29%; APEX1 inh: inconclusive

Results for COC(=O)[C@H](CCSC)NC(=O)c1ccc(NC[C@@H](N)CS)cc1-c1ccccc1 ?
BLM inh: -3%; RECQ1 inh-1: -3%; GCN5L2 inh: -11%; APEX1 inh: -7%

What do the screens show for `CN(Cc1ccco1)S(=O)(=O)c1ccc2c(c1)CCN2C(=O)CCC(=O)O`?
BLM inh: 1%; FEN1 inhibitor: -4%; PI5P4K alpha inh: 1; RECQ1 inh-1: -6%; GCN5L2 inh: 1%; APEX1 inh: 5%; RECQ1 inh conf: 3%; RECQ1 ADP FP: 0%

Results for O=C(O)CC(SCC(=O)Nc1ccccc1)C(=O)O (stereo not drawn) ?
BLM inh: -4%; FEN1 inhibitor: -5%; PI5P4K alpha inh: -3; RECQ1 inh-1: -13%; GCN5L2 inh: -7%; APEX1 inh: 0%

What do the screens show for `CCOc1cccc2c1Oc1nc(-c3ccccc3)nc(SCC(=O)Nc3ccc(F)cc3)c1C2`?
BLM inh: -6%; FEN1 inhibitor: -5%; GCN5L2 inh: 1%

Results for CCCCn1c(NC(=O)c2ccco2)c(S(=O)(=O)c2ccc(C)cc2)c2nc3ccccc3nc21 ?
BLM inh: -23%; FEN1 inhibitor: -26%; PI5P4K alpha inh: -2; RECQ1 inh-1: inconclusive; GCN5L2 inh: -11%; APEX1 inh: inconclusive; RECQ1 inh-2: -28%

Results for O=C(Nc1ccc(NC(=O)c2cccs2)cc1)c1ccc(Br)o1 ?
BLM inh: -18%; FEN1 inhibitor: -4%; PI5P4K alpha inh: 2; RECQ1 inh-1: inconclusive; GCN5L2 inh: -11%; APEX1 inh: inconclusive; RECQ1 inh-2: inconclusive

What do the screens show for `Cc1noc(C)c1COc1ccc(C(=O)Nc2cccnc2)cc1`?
BLM inh: -19%; FEN1 inhibitor: -4%; PI5P4K alpha inh: -14; RECQ1 inh-1: 0.89µM*; GCN5L2 inh: -13%; APEX1 inh: -8%; RECQ1 inh conf: 56µM*; RECQ1 ADP FP: 126µM*; RECQ1 inh-2: -32%

What do the screens show for `CCCCc1c(-c2ccccc2)ncn1CCc1ccccc1OC`?
PI5P4K alpha inh: 2

How did C=CCNS(=O)(=O)c1cccc(C(C)=O)c1 do in these assays?
BLM inh: 2%; FEN1 inhibitor: 0%; PI5P4K alpha inh: -2; RECQ1 inh-1: -10%; GCN5L2 inh: -2%; APEX1 inh: inconclusive

What do the screens show for `Cc1c(C(=O)O)cccc1-c1ccc(/C=C2/NC(=O)N(c3ccccc3)C2=O)o1`?
BLM inh: 1%; FEN1 inhibitor: 3%; PI5P4K alpha inh: 1; RECQ1 inh-1: inactive; GCN5L2 inh: -4%; APEX1 inh: inconclusive

What do the screens show for `O=C(N/N=C/c1ccccc1C(=O)O)c1ccc(COc2cccc3cccnc23)cc1`?
BLM inh: -6%; FEN1 inhibitor: -14%; PI5P4K alpha inh: -22; RECQ1 inh-1: -10%; GCN5L2 inh: -11%; APEX1 inh: -2%; RECQ1 inh conf: -11%; RECQ1 ADP FP: -8%

Results for CC(N)(COP(=O)(O)O)C(=O)O (stereo not drawn) ?
RECQ1 inh-1: inactive; GCN5L2 inh: 0%; APEX1 inh: 13%

How did O=C(O)CCSc1nnc(COc2cccc3ccccc23)n1-c1cccc(Cl)c1 do in these assays?
BLM inh: -1%; FEN1 inhibitor: -1%; PI5P4K alpha inh: 0; RECQ1 inh-1: -5%; GCN5L2 inh: -6%; APEX1 inh: 3%; RECQ1 inh conf: 17%; RECQ1 ADP FP: -13%

Results for Cc1ccc(Nc2nc(Nc3ccc(Cl)cc3)nc(N3CCOCC3)n2)cc1 ?
FEN1 inhibitor: -14%; RECQ1 inh conf: -15%[69.1 µM]

Results for CCOC(=O)c1sc(-c2ccc(Br)cc2)cc1N ?
BLM inh: -14%; FEN1 inhibitor: -5%; RECQ1 inh-1: 32µM*; GCN5L2 inh: -12%; APEX1 inh: 25%; RECQ1 inh-2: -18%

How did COc1c(C)cc(S(=O)(=O)Nc2cccc(-c3ccc(N4CCOCC4)nn3)c2)c(C)c1C do in these assays?
BLM inh: -1%; FEN1 inhibitor: -18%; GCN5L2 inh: -11%

What do the screens show for `Cc1cc(N)c2ccccc2[n+]1CCCCCCCCCC[n+]1c(C)cc(N)c2ccccc21`?
BLM inh: -27%; RECQ1 inh-1: inconclusive; GCN5L2 inh: -7%; APEX1 inh: inconclusive; RECQ1 inh conf: inconclusive; RECQ1 ADP FP: 22µM*
